Test results as given in PubChem BioAssay.
Values without a mark were called inactive. No rule for the calls is given here.

The compounds below were run against Pantothenate synthetase (Mycobacterium tuberculosis (strain ATCC 25618 / H37Rv)) (UniProt P9WIL5) (assay: Recombinant Mtb pantothenate synthetase (PanC) inhibitors, coupled enzyme, confirmatory (AID 375;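 also: 0% = full reaction with vehicle and 100% = no enzyme background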)). Conditions: coupled enzyme assay; at 10 µM, active compounds read high.
Chain of Pantothenate synthetase (Mycobacterium tuberculosis (strain ATCC 25618 / H37Rv)) (P9WIL5 whole entry, looked up): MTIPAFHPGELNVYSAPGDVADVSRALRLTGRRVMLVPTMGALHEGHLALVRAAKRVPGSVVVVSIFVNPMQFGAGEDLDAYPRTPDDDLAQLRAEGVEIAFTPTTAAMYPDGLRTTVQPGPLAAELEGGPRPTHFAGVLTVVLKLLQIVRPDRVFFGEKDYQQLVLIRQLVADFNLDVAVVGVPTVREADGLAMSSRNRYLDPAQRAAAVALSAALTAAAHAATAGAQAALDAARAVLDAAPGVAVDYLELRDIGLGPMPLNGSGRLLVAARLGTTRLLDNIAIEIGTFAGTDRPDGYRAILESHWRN

SMILES | inhibition [%]
COC(=O)c1ccc(Cl)c(NC(C)=O)c1 | 4
CCOC(=O)c1sc2nc(C)cc(C)c2c1N | 0
Cn1c(=O)n(CCN2CCOCC2)c(=O)c2c1nc1n2CCN1c1ccccc1 | 2
Cc1c(Cl)cnc(NC(=O)COC(=O)C(NC(=O)c2ccco2)C(C)C)c1Cl (centres undefined) | 8
